The list is not random: actives were taken first. Their share in the collection is about 0.9%.
Rv3671c inh: inhibits the M. tuberculosis serine protease Rv3671c. P9WHR9. 320,000 tested, 0.048% active. inhibition, % at 5.96 µM; in the data active = inhibition above about 38%;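 note: extracellular domain of Rv3671c used as enzyme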
Mtb UGM inh: blocks M. tuberculosis UGM enzyme; purified UGM, fluorescence polarization probe displacement; inhibition, % at 10 µM; 320,000 tested, 0.06% active; in the data active = inhibition above about 10%, passing the limit was not always enough; inconclusive = no clear call, values can overlap the other calls
FadD28 FP inh: inhibitors of Mycobacterium tuberculosis FadD28 bisubstrate binding; FadD28 bisubstrate probe binding, fluorescence polarization; AID 588549; inhibition, % at 12.5 µM; 360,000 tested, 0.22% active; in the data active = inhibition above about 8.5%, passing the limit was not always enough; inconclusive = no clear call, values can overlap the other calls
RecA splice inh: blocks M. tuberculosis RecA intein splicing. P9WHJ3. cell-free RecA intein splicing, fluorescence. inhibition, % (test concentration not listed). AID 2221. 290,000 tested, 0.75% active; in the data active = inhibition above about 30%; inconclusive = no clear call, values can overlap the other calls
Mtb BioA inh: inhibitors of Mycobacterium tuberculosis BioA enzyme | purified M. tuberculosis BioA enzyme, plate reader | inhibition, % at 9.99 µM | 360,000 tested, 0.096% active; in the data active = inhibition above about 40%; inconclusive = no clear call, values can overlap the other calls
TcdB GH inh: TcdB glycohydrolase inhibition. P18177. TcdB glycohydrolase enzymatic assay, plate reader. inhibition, % at 9.99 µM. 350,000 tested, 0.24% active; in the data active = inhibition above about 10%
Numbers stand for hits; i = inactive; ? = inconclusive; nt = not tested or not shown.

SMILES | Rv3671c inh | Mtb UGM inh | FadD28 FP inh | RecA splice inh | Mtb BioA inh | TcdB GH inh
CCOC(=O)C1Nc2ccc(C(=O)O)cc2C2C=CCC12 (stereo not given) | i | i | 20.5 | nt | i | i
Cc1ccc(S(=O)(=O)NCC2CCC(C(=O)NCCCN3CCC(C)CC3)CC2)cc1 (stereo not given) | nt | nt | i | nt | i | i
COc1ccc(Cl)cc1C(=O)Nn1c(-c2cccs2)nc2ccccc2c1=O | i | i | 12.1 | i | nt | i
Cc1ccc(F)cc1S(=O)(=O)N[C@@H]1CCN(Cc2ccc3[nH]ccc3c2)C1 | nt | nt | nt | nt | i | i
C/C(=N/Nc1ccc(C(=O)O)cc1)c1ccc2c(c1)Nc1ccccc1S2 | nt | nt | 20 | nt | nt | i
O=C(NC(=S)NCc1nc2ccccc2[nH]1)c1ccccc1F | i | i | 8.9 | nt | nt | i
C[C@H]1CN([C@@H](C)CO)C(=O)c2cc(NS(=O)(=O)c3ccccc3)ccc2O[C@H]1CN(C)S(=O)(=O)c1cccs1 | nt | nt | nt | nt | i | i
O=[N+]([O-])c1ccc(NN=Cc2cccc3ccccc23)nc1 | nt | nt | i | nt | i | i
Cc1noc(C)c1NC(=O)N(C)C[C@H]1Oc2cc(C#CCC3CCCC3)ccc2S(=O)(=O)N([C@@H](C)CO)C[C@H]1C | nt | nt | nt | nt | i | i
C[C@H]1CN([C@@H](C)CO)C(=O)Cc2cc(NS(=O)(=O)c3ccc(F)cc3)ccc2O[C@@H]1CN(C)C(=O)Nc1ccc(F)cc1 | nt | nt | nt | nt | i | i
COc1ccc2c(c1)-c1nc(/N=C/c3ccc(O)cc3)sc1CC2 | i | i | i | nt | nt | nt
C[C@@H]1CN([C@H](C)CO)C(=O)c2cc(C#CC3CC3)cnc2O[C@H]1CN(C)Cc1ccccn1 | nt | nt | nt | nt | i | i
COc1ccc(NC(=O)NS(=O)(=O)c2ccc(C)cc2)cn1 | nt | 67.4 | i | i | i | i
CCN(CC)CCNc1ccc(C)c2sc3ccc(O)cc3c(=O)c12 | nt | nt | i | nt | nt | 28.6
C=CCOc1ccc(C(c2c(C(=O)O)[nH]c3ccccc23)c2c(C(=O)O)[nH]c3ccccc23)cc1 | i | i | 40.2 | i | i | i
Nc1cc(N)cc(C(=O)OCC(=O)Nc2cc(S(=O)(=O)N3CCCCC3)ccc2Cl)c1 | i | i | i | i | i | 11.0
O=C1/C(=C\c2ccc([N+](=O)[O-])cc2)CCc2ccccc21 | i | i | i | nt | nt | i
Nc1ccc(S(=O)(=O)c2cc(O)c3ccccc3c2O)cc1 | nt | nt | 9.5 | nt | nt | i
O=C(CCn1c(=O)oc2ccccc21)Nc1cccc(Cl)c1 | i | i | i | i | i | i
Cc1c(C(c2ccc([N+](=O)[O-])cc2)c2c(C)n(C)n(-c3ccccc3)c2=O)c(=O)n(-c2ccccc2)n1C | i | i | i | i | i | nt
O=C(Oc1ccc(C(=S)N2CCOCC2)cc1)c1ccc([N+](=O)[O-])cc1[N+](=O)[O-] | i | i | i | 45.8 | i | i
COc1ccccc1N1C(=O)C2C(C(=O)c3ccccc3)=NN(c3ccc(Br)cc3)C2C1=O (stereo not given) | i | 10.9 | i | i | i | i
CCOC(=O)N1CCN(S(=O)(=O)c2ccc(C(=O)NNc3nc4ccc(Cl)cc4s3)cc2)CC1 | i | i | 11.7 | i | i | nt
COc1ccc(S(=O)(=O)N[C@@H]2CC[C@@H](CCn3cc(-c4ccccc4F)nn3)O[C@@H]2CO)cc1 | nt | nt | nt | nt | i | i
S=c1nc(-c2ccc(Cl)cc2)[nH][nH]1 | i | i | i | i | i | 12.2
SMILES | Rv3671c inh | Mtb UGM inh | FadD28 FP inh | RecA splice inh | Mtb BioA inh | TcdB GH inh
CN(C)/C=N/NC(=O)c1ccccc1 | i | i | i | i | i | i
O=C(N/N=C/c1ccc(O)c(O)c1)C1CC1 | i | i | i | i | i | 16
O=[N+]([O-])c1ccc2nc(-[n+]3c(-c4ccccc4)cc(-c4ccccc4)cc3-c3ccccc3)[nH]c2c1 | i | i | i | i | nt | nt
O=C(c1cccc(F)c1)N1CC2(C1)[C@H](c1ccccc1)[C@@H](CO)N2C(=O)C1CCOCC1 | nt | nt | nt | nt | nt | i
Cc1c(C(=O)O)cccc1-c1ccc(/C=N/n2cnnc2)o1 | i | i | i | i | i | i
Cc1nn(Cc2ccc(F)cc2)c(Cl)c1/C=N/NC(=O)c1cccnc1 | i | i | i | i | 98 | i
CC(=O)N1CCc2c(sc(NC(=O)C3CC3)c2-c2nc3ccccc3s2)C1 | i | i | i | 30 | i | i
O=C(CN1C(=O)NC2(CCOc3ccccc32)C1=O)c1ccc(Cl)s1 (stereo not given) | i | i | 9.6 | nt | i | i
Cc1cccc(NC(=O)Cn2c(=O)oc3ccccc32)c1 | i | i | 34.6 | i | i | nt
COc1ccc(S(=O)(=O)N2C[C@H](O)COC[C@H]3O[C@@H](CC(=O)NCc4ccc(Cl)c(Cl)c4)CC[C@@H]32)cc1 | nt | nt | nt | nt | i | i
Cc1ccc(CCNc2ccc3ccccc3c2)cn1 | i | i | i | 38 | nt | nt
COc1cccc(/C=N/NC(=O)CSc2cccc3cccnc23)c1 | i | i | i | i | i | i
COc1cc(/C=N/n2c(-c3cc(C)[nH]n3)n[nH]c2=S)cc(OC)c1OC | i | i | i | i | i | i
CCCCCc1c2c(cc(O)c1C(=O)O)OC(=O)c1cc(C(=O)CCCC)c(OC)cc1O2 | i | nt | i | nt | i | i
CC1C2(C)OCC(C#N)(C(=N)O2)C1(C#N)C#N (stereo not given) | i | i | nt | i | nt | nt
COc1cc(C(c2c(C(=O)O)[nH]c3ccccc23)c2c(C(=O)O)[nH]c3ccccc23)ccc1OCc1ccccc1 | i | i | 32.2 | i | i | i
O=[N+]([O-])c1cc(C(F)(F)F)ccc1N1CCCC(O)C1 (stereo not given) | i | i | i | i | nt | i
Oc1ccc(-c2cn3ccccc3n2)cc1 | i | i | i | i | nt | 41
Cc1ccc(NNC(=O)c2ccno2)cc1Cl | i | i | i | i | i | 72.6
O=C(NCc1ccccc1Cl)[C@@H]1[C@@H](CO)[C@@H]2Cn3c(cccc3=O)[C@@H]2N1C(=O)C1CCCC1 | nt | nt | nt | nt | i | i
Cc1ccc(-c2cnc3c(c2)C(=O)N([C@@H](C)CO)C[C@H](C)[C@@H](CN(C)C(=O)c2ccc(F)cc2)O3)cc1 | nt | nt | nt | nt | i | i
CC1=CC(=NOC(=O)/C=C/c2ccccc2)C=C(C)C1=O | i | i | i | i | i | nt
O=C(CSc1ccc(-c2nc3ccccc3[nH]2)cn1)Nc1ccc(S(=O)(=O)NC2CC2)cc1 | i | i | 33 | i | i | i
COc1ccc2c(c1)Cc1cc(NC(=O)c3ccccc3-c3ccccc3C(=O)O)ccc1-2 | nt | nt | 11 | nt | i | i
CCN1C(=O)NC(=O)/C(=C\c2cn(CC(=O)N3CCCC3)c3ccccc23)C1=O | i | 52 | nt | i | i | i
Cc1nnc(NC(=O)CCS(=O)(=O)c2ccccc2)s1 | i | i | i | i | i | i
CCN1C(=O)NC(=O)/C(=C\c2cn(CC(=O)N3CCCCC3)c3ccccc23)C1=O | i | 41 | i | i | i | i
Nc1ccc(-c2ccc(N)cc2)cc1 | nt | nt | i | nt | i | i

Screens as filed in PubChem BioAssay.
